The source of these data is PubChem BioAssay.

Experiment [1] is described as follows: inhibitors of TNFa-induced NFkB p65 translocation, primary screen, imaging, HUVEC, MLSMR starter and 10KST1 sets (AID 438;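 active = inhibition above 20% together with a positive visual image hit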;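 also: compound added about 3h40 before a 20 min TNFalpha stimulation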;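 as to inhibition: signal is the nuclear over cytoplasmic p65 intensity ratio per well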). As to conditions: HUVEC TNFa-induced p65 nuclear translocation; cell count: measured here: nuclei count (cytotoxicity indicator), at 2.08 µM; inhibition: at 2 µM, stronger effect = higher value, 0% TNFa-plus-vehicle, 100% no-TNFa wells.
Experiment [2] is described as follows: reduction of polyQ htt aggregates in cells – imaging, exon1htt(103Q)mCFP cells, high-content imaging, primary screen (AID 483;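 active = visual image review flags a hit and inhibition of aggregation exceeds 20%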;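 also: compound exposure lasted 3 days before fixation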;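 as to nuclei count: percent of the per-plate median nuclei count of sample wells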). The settings on record: exon1htt(103Q)mCFP cell line, aggregate imaging, at 2 µM; inhibition of aggregation: stronger effect = higher value; nuclei count: measured here: cell count, toxicity.
The nature of experiment [3]: endothelial E-selectin expression blockers – imaging, HUVEC, immunofluorescence, MLSMR starter and 10KST1 sets, primary screen (AID 487;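 active = visually confirmed hit in the image check and inhibition above 20%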;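 as to inhibition: signal is fraction of cell area covered by stained E-selectin grains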;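 as to nuclei count: 100% = median nuclei count of all wells on the same plate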). The settings on record: HUVEC TNFalpha-induced E-selectin immunofluorescence imaging, at 2 µM; inhibition: stronger effect = higher value; nuclei count: measured here: cell number, toxicity.
The target in experiment [4] is Voltage-gated potassium channel subunit beta-2 (Rattus norvegicus) (UniProt P62483). Kind of experiment: inhibitors of rat Kvbeta2 reductase activity – biochemical, NADPH fluorescence, primary screen (AID 622;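 active = fluorescence slope higher than the sample average by over 3 SD, cut at about -0.22 in these data, passing the limit was not always enough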;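 also: slope of raw intensity against log time taken from 70 to 1610 s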). As to conditions: recombinant KvBeta, 4-cyanobenzaldehyde reduction, at 10 µM, stronger effect = higher value.
Chain of Voltage-gated potassium channel subunit beta-2 (Rattus norvegicus) (P62483 whole entry, looked up): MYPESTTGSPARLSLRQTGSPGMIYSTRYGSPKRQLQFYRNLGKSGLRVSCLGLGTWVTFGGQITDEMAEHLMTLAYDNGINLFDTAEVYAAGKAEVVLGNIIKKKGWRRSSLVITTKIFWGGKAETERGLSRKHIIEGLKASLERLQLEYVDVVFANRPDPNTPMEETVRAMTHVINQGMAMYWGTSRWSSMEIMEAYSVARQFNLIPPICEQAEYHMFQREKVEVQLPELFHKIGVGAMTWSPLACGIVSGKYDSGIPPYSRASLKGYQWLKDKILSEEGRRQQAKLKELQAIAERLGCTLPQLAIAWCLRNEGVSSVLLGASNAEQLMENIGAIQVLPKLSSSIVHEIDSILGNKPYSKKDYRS
Experiment [5] shares this target. The experiment in a line: enhancers of rat Kvbeta2 NADPH turnover – biochemical, NADPH fluorescence, primary screen (AID 623;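 active = NADPH fluorescence slope more negative than the mean of all samples by about 3 SD, 99.7% confidence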;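 also: fluorescence intensity change per second fitted from 20 to 320 s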). As to conditions: Recombinant KvBeta, NADPH fluorescence decrease slope, 10 min; at 10 µM; stronger effect = lower value.
Experiment [6] concerns the target Alpha-2C adrenergic receptor (Homo sapiens) (UniProt P18825). The experiment in a line: compounds altering alpha2C-coupled GIRK flux – cell-based, HEK293 alpha2C/GIRK1/2, thallium flux, primary screen (AID 624;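 active = fluorescence slope after compound addition differing from the mean of all screened samples at 99.7% confidence, in either direction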;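 also: slope of fluorescence ratio to pre-addition baseline per second over 15 to 24 s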). The settings on record: thallium flux BTC fluorescence, at 10 µM, actives lie on both sides.
Experiment [7] is described as follows: blockers of RIG-like receptor reporter activation – cell-based, Sendai virus stimulus, luciferase, 10K MLSCN set, TLR/RLR signaling modifier project, primary screen (AID 602276;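 active = inhibition at or above 50% at 10 µM; inactive = inhibition below 50%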;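 also: firefly luciferase from ISG56 promoter only with Renilla not read in this screen; 0% = Sendai virus plus DMSO and 100% = medium plus DMSO without virus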). The settings on record: HEK293 RL24 IRF3 luciferase reporter, at 10 µM, stronger effect = higher value. For orientation: A reporter such as luciferase makes a cellular process visible.
Experiment [8] in a line: TLR3 IRF3 reporter activation blockers – cell-based, poly I:C stimulus, luciferase, 10K MLSCN set, primary screen (AID 602277). As to conditions: HEK293-TLR3 RL24 IRF3 luciferase reporter, at 10 µM, stronger effect = higher value.

Calls of active or inactive are those of the source.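 The calls were made as follows, unless noted: active = inhibition of the reporter signal at or above 50%; inactive = inhibition below 50%.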

Chain of Alpha-2C adrenergic receptor (Homo sapiens) (P18825 whole entry, looked up): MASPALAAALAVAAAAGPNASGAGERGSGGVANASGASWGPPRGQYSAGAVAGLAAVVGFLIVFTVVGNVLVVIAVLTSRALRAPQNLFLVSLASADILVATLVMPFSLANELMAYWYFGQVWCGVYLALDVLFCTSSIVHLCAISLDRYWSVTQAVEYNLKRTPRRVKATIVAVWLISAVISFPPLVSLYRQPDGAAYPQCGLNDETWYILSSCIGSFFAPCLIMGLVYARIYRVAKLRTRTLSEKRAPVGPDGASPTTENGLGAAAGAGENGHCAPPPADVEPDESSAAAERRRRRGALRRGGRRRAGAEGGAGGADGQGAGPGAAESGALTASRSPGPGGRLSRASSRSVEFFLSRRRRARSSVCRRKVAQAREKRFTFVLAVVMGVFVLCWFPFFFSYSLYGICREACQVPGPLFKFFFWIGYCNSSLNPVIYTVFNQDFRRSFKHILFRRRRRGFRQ

With `O=C(COC(=O)C1CC(=O)N(c2ccccc2)C1)c1ccccc1` (centres undefined), the cell count in experiment [1] turned out to be 603. For the same compound, the inhibition was 2.4% (inactive) in experiment [1], -21% (inactive) in experiment [3], -13.2% (inactive) in experiment [7] and -4.16% (inactive) in experiment [8]. For the same compound, in experiment [2], the inhibition of aggregation was -21% (inactive). The results for the nuclei count in experiment [2] and in experiment [3] were 99.9% and 123%, respectively. Further, the fluorescence slope in experiment [4] is -0.604 (inactive). The NADPH fluorescence slope in experiment [5] was -2.9e-05 (inactive). Further, the slope in experiment [6] was 0.00601 (inactive).

For `CS(=O)(=O)N(CC(=O)NCCSCc1cccc(Cl)c1)c1ccc2c(c1)OCO2`, in experiment [1], the cell count stood at 233. Moreover, the inhibition in experiment [1] was -4.5% (inactive); in experiment [3], 32.5% (inactive); in experiment [7], -12% (inactive); in experiment [8], 1.85% (inactive). In experiment [2], the inhibition of aggregation was 35.8% (active). The nuclei count in experiment [2] turned out to be 96.5%; in experiment [3], 71.4%. Also, the fluorescence slope in experiment [4] is -0.528 (inactive). The NADPH fluorescence slope in experiment [5] is -5.8e-05 (inactive). Moreover, in experiment [6], the slope was 0.00685 (inactive).

With `Cc1nc(NCc2ccco2)c2oc3ccccc3c2n1`, the cell count in experiment [1] was 337. The inhibition in experiment [1] is 15% (inactive); in experiment [3], 19.5% (inactive); in experiment [7], 3.36% (inactive); in experiment [8], -32.5% (inactive). For the same compound, the inhibition of aggregation in experiment [2] was -4.3% (inactive). For the same compound, the nuclei count stood at 94.4% in experiment [2] and 96.4% in experiment [3]. Moreover, the fluorescence slope in experiment [4] is -0.389 (inactive). For the same compound, in experiment [5], the NADPH fluorescence slope is -1.9e-05 (inactive). Further, in experiment [6], the slope is 0.00599 (inactive).

Take `O=C(OCN1C(=O)c2ccccc2C1=O)C1CCCCC1`: in experiment [1], the cell count was found to be 391. The inhibition was 3.5% (inactive) in experiment [1], -43.8% (inactive) in experiment [3], 6.81% (inactive) in experiment [7] and 12.4% (inactive) in experiment [8]. In addition, the inhibition of aggregation in experiment [2] is 3.5% (inactive). Also, the figures for the nuclei count in experiment [2] and in experiment [3] were 95.3% and 113%, respectively. Also, the fluorescence slope in experiment [4] was -0.348 (inactive). In addition, the NADPH fluorescence slope in experiment [5] was -5e-05 (inactive). For the same compound, the slope in experiment [6] was 0.00442 (inactive).

On to `Cc1ccc(-c2nc3cc(NC(=O)C(C)C)ccc3o2)cc1C`, for which, in experiment [1], the cell count turned out to be 709. Also, the inhibition in experiment [1] was -5% (inactive); in experiment [3] it was -160% (inactive); in experiment [7], 19.2% (inactive); in experiment [8] it was 12.7% (inactive). Moreover, the inhibition of aggregation in experiment [2] is -7.4% (inactive). Moreover, the nuclei count in experiment [2] was determined as 99.3%; in experiment [3], 122%. Besides, the fluorescence slope in experiment [4] was -0.453 (inactive). Moreover, the NADPH fluorescence slope in experiment [5] is 2.2e-05 (inactive). Moreover, in experiment [6], the slope is 0.00605 (inactive).

With `COc1ccc(NC(=O)CCS(=O)(=O)c2ccc(OC)cc2)cc1`, in experiment [1], the cell count turned out to be 401. The inhibition was -2.5% (inactive) in experiment [1], -24% (inactive) in experiment [3], -3.69% (inactive) in experiment [7] and -1.71% (inactive) in experiment [8]. The inhibition of aggregation in experiment [2] is 20.3% (inactive). Moreover, the nuclei count in experiment [2] was found to be 84.3%; in experiment [3], 101%. Moreover, the fluorescence slope in experiment [4] is -0.539 (inactive). Also, the NADPH fluorescence slope in experiment [5] was -8.1e-06 (inactive). Further, the slope in experiment [6] was 0.00539 (inactive).

`Cc1nc2sc(C(c3ccc(Br)cc3)N3CC(C)OC(C)C3)c(O)n2n1` (centres undefined): the cell count in experiment [1] was determined as 260. In addition, the inhibition in experiment [1] is -5.4% (inactive); in experiment [3], -6.9% (inactive); in experiment [7] it was 4.21% (inactive); in experiment [8], 17.4% (inactive). Besides, the inhibition of aggregation in experiment [2] is -0.8% (inactive). For the same compound, the nuclei count was found to be 106% in experiment [2] and 114% in experiment [3]. Besides, the fluorescence slope in experiment [4] was -0.437 (inactive). Further, the NADPH fluorescence slope in experiment [5] was -6.3e-05 (inactive). In experiment [6], the slope was 0.00564 (inactive).

Turning to `Cn1c(=O)c2c(nc(CN3CCCCC3)n2CCCc2ccccc2)n(C)c1=O`, the cell count in experiment [1] was 431. Also, the inhibition in experiment [1] is 10.1% (inactive); in experiment [3], 38.4% (inactive); in experiment [7], 15.4% (inactive); in experiment [8] it was 44.7% (inactive). In addition, the inhibition of aggregation in experiment [2] was -30.7% (inactive). In addition, the nuclei count in experiment [2] and in experiment [3] was 102% in each case. The fluorescence slope in experiment [4] was -0.46 (inactive). Further, the NADPH fluorescence slope in experiment [5] was -9.8e-06 (inactive). The slope in experiment [6] is 0.00664 (inactive).

As to `O=C(Nc1nnc(-c2ccc(Cl)cc2)o1)C1CCCCC1`, the cell count in experiment [1] was determined as 673. Besides, the inhibition in experiment [1] was 1.8% (inactive); in experiment [3], -21.5% (inactive); in experiment [7], 6.6% (inactive); in experiment [8] it was 3.98% (inactive). In addition, the inhibition of aggregation in experiment [2] was 18.6% (inactive). Also, the nuclei count in experiment [2] is 96.8%; in experiment [3], 115%. Moreover, the fluorescence slope in experiment [4] was -0.443 (inactive). Further, the NADPH fluorescence slope in experiment [5] is -6.8e-05 (inactive). In addition, the slope in experiment [6] was 0.00624 (inactive).

As a reminder, the inhibition is the change of the read-out against control, counted positive when it falls.
